Source: the supplement of paper PMC8728848
This is one part of a sample in which the strongest signals are shown more often than they occur.

What was measured:
Assay in all cases: glycan array binding signal (z-score within array); higher = stronger binding
Conditions in all cases: glycan notation: IUPAC condensed, linker removed
[1] = molecular target: Man(a1-3)[Man(a1-6)]Man(a1-6)[Man(a1-3)]Man(b1-4)GlcNAc(b1-4)GlcNAc
Outline: (§1)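 The Consortium for Functional Glycomics database supplied 3228 glycan arrays, of which those lacking an available protein sequence were dropped. The binding signal, a within-array Z-score, was averaged across arrays of the same protein sequence and across linkers. Negative scores can be read as non-binding.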

[2] = molecular target: Man(a1-3)[Man(a1-6)]Man(b1-4)GlcNAc(b1-4)GlcNAc
Outline: as §1

[3] = molecular target: Man(a1-3)[Man(a1-6)]Man(b1-4)GlcNAc(b1-4)[Fuc(a1-6)]GlcNAc
Outline: as §1

Neu5Ac(a2-3)Gal = molecular target: Neu5Ac(a2-3)Gal
Outline: as §1

[4] = molecular target: Neu5Ac(a2-3)Gal(b1-3)GalNAc(b1-4)[Neu5Ac(a2-3)]Gal(b1-4)Glc
Outline: as §1

[5] = molecular target: Neu5Ac(a2-3)Gal(b1-3)GlcNAc(b1-6)GalNAc
Outline: as §1

[6] = molecular target: Neu5Ac(a2-3)Gal(b1-4)GlcNAc(b1-2)[Neu5Ac(a2-3)Gal(b1-4)GlcNAc(b1-6)]Man(a1-6)[Neu5Ac(a2-3)Gal(b1-4)GlcNAc(b1-2)Man(a1-3)][GlcNAc(b1-4)]Man(b1-4)GlcNAc(b1-4)GlcNAc
Outline: as §1

[7] = molecular target: Neu5Ac(a2-3)Gal(b1-4)GlcNAc(b1-3)Gal(b1-4)GlcNAc(b1-3)[Neu5Ac(a2-3)Gal(b1-4)GlcNAc(b1-3)Gal(b1-4)GlcNAc(b1-6)]GalNAc
Outline: as §1

[8] = molecular target: Neu5Ac(a2-3)Gal(b1-4)[Fuc(a1-3)]GlcNAc(b1-3)Gal(b1-4)GlcNAc
Outline: as §1

[9] = molecular target: Neu5Ac(a2-3)Gal(b1-4)[Fuc(a1-3)]GlcNAc(b1-6)[Gal(b1-3)]GalNAc
Outline: as §1

[10] = molecular target: Neu5Ac(a2-3)[Neu5Ac(a2-6)]GalNAc
Outline: as §1

[11] = molecular target: Neu5Ac(a2-6)Gal(b1-4)GlcNAc(b1-2)Man(a1-3)[Man(a1-6)]Man(b1-4)GlcNAc(b1-4)GlcNAc
Outline: as §1

[12] = molecular target: Neu5Ac(a2-6)Gal(b1-4)GlcNAc(b1-2)Man(a1-6)[Man(a1-3)]Man(b1-4)GlcNAc(b1-4)GlcNAc
Outline: as §1

[13] = molecular target: Neu5Ac(a2-6)Gal(b1-4)GlcNAc(b1-3)Gal(b1-4)GlcNAc(b1-2)Man(a1-3)[Neu5Ac(a2-6)Gal(b1-4)GlcNAc(b1-3)Gal(b1-4)GlcNAc(b1-2)Man(a1-6)]GalNAc
Outline: as §1

[14] = molecular target: Neu5Ac(a2-6)Gal(b1-4)GlcNAc(b1-3)Gal(b1-4)GlcNAc(b1-3)Gal(b1-4)GlcNAc(b1-2)Man(a1-3)[Neu5Ac(a2-6)Gal(b1-4)GlcNAc(b1-3)Gal(b1-4)GlcNAc(b1-3)Gal(b1-4)GlcNAc(b1-2)Man(a1-6)]GalNAc
Outline: as §1

[15] = molecular target: Neu5Ac(a2-6)GalNAc(b1-4)GlcNAc
Outline: as §1

[16] = molecular target: Neu5Ac(a2-8)Neu5Ac(a2-8)Neu5Ac(a2-3)[Gal(b1-3)GalNAc(b1-4)]Gal(b1-4)Glc
Outline: as §1

Neu5Ac(b2-6)GalNAc = molecular target: Neu5Ac(b2-6)GalNAc
Outline: as §1

B1: HHA (Hippeastrum hybrid) (protein)
chain: MQQDCNLVLYDVDKPIWASNTGGLARDCHLNMQSDGNLVVYAPRNQVIWASNTQGENGNYVCILQKDRNVVIYGTARWATGTNIHGAGIVGVPGSAPQNTTAEMIKLVRKYLITK
glycan array binding signal (z-score) [1]: 5.15 | glycan array binding signal (z-score) [2]: 8.3 | glycan array binding signal (z-score) [3]: 6.07 | glycan array binding signal (z-score) (Neu5Ac(a2-3)Gal): -0.214 | glycan array binding signal (z-score) [4]: -0.218 | glycan array binding signal (z-score) [5]: -0.216 | glycan array binding signal (z-score) [6]: -0.221 | glycan array binding signal (z-score) [7]: -0.187 | glycan array binding signal (z-score) [8]: -0.211 | glycan array binding signal (z-score) [9]: -0.179 | glycan array binding signal (z-score) [10]: -0.215 | glycan array binding signal (z-score) [11]: 0.002 | glycan array binding signal (z-score) [12]: 3.55 | glycan array binding signal (z-score) [13]: -0.165 | glycan array binding signal (z-score) [14]: -0.107 | glycan array binding signal (z-score) [15]: -0.222 | glycan array binding signal (z-score) [16]: -0.177 | glycan array binding signal (z-score) (Neu5Ac(b2-6)GalNAc): -0.213
